Compound activity deposited in PubChem by The Scripps Research Institute Molecular Screening Center.
A selection: hits, their analogues and other compounds. The true share with any hit is near 3.5%.
TEAD-YAP block: TEAD-YAP interaction inhibition, primary screen, TEAD-YAP interaction inhibitor project, luminescence, HEK-TIYL cells. TEAD-Gal4/YAP UAS-luciferase luminescence. inhibition, % at 9.12 µM. 640,000 compounds, 1.4% hits. AID 1259422, 2018; in the data active = inhibition above about 32%;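 also: 0% = median of test compound wells and 100% = reference inhibitor wells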
GPR151 ag: activators of human GPR151, primary screen, cell-based, PathHunter beta-arrestin, luminescence | 650,000 compounds, 1% hits | PathHunter beta-arrestin GPR151 cells | activation, % at 11.2 µM | G-protein coupled receptor 151 (Homo sapiens), Q8TDV0; in the data active = activation above about 4.9%;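 also: 0% = median of compound wells and 100% = cells with positive control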
FBW7 activator: FBW7 E3 ligase activators, primary screen, biochemical, AlphaScreen, human. F-box/WD repeat-containing protein 7 (Homo sapiens), Q969H0. AlphaScreen FBW7–phospho-cyclin E peptide binding, activator screen. normalized activity (activation), % at 26.1 µM. 650,000 compounds, 0.13% hits. AID 1259310, 2017; in the data active = normalized activity above about 1.9%;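 also: purified mutant Fbw7 with reduced substrate affinity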
Target sequence (Q969H0 whole entry, looked up): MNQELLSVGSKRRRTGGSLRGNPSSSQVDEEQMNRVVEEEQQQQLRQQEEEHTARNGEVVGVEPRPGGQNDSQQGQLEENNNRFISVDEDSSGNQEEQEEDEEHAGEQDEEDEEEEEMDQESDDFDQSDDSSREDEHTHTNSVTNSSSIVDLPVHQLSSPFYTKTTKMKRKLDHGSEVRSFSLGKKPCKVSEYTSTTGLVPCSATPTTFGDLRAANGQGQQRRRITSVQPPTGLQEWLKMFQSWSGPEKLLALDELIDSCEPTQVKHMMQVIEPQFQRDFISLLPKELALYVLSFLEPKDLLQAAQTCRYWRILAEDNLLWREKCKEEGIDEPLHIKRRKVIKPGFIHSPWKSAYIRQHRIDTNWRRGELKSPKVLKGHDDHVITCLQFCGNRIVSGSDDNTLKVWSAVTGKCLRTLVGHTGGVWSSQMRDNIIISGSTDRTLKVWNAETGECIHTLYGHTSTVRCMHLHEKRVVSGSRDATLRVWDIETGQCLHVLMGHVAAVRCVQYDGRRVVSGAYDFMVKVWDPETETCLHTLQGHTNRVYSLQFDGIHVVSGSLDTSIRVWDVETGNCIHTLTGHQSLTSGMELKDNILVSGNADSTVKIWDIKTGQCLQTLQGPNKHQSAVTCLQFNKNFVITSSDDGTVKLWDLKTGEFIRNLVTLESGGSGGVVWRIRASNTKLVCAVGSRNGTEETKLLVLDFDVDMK
MITF inh: MITF inhibitors, primary screen, biochemical, AlphaScreen, human | Microphthalmia-associated transcription factor (Homo sapiens), O75030 | AlphaScreen MITF homodimerization, bead proximity signal | inhibition, % at 2.6 µM | 650,000 compounds, 0.91% hits; in the data active = inhibition above about 50%;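 also: 0% = vehicle wells with protein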
Numbers without * were called inactive.

SMILES	TEAD-YAP block	GPR151 ag	FBW7 activator	MITF inh
CCc1nc(SCC(=O)NCc2cccs2)c2c(C)c(C)sc2n1	-6	0	8.1*	4
CC(=O)NC1=NN(C(C)=O)C(C)(c2ccc(NC(C)=O)cc2)S1 (stereo not drawn)	4	0	0	-5
COc1ccc(Cc2noc(-c3ccc([N+](=O)[O-])cc3)n2)cc1	11	0	0	11
c1ccc(-n2cnc3c(NCc4nc5ccccc5[nH]4)nc(N4CCN(c5ccccn5)CC4)nc32)cc1	48*	-2	0	-1
CCOC(=O)C1=C(O)/C(=C/c2ccccc2)SC1=Nc1ccccc1	-3	-1	0	21
Cc1ccc(-c2cc(C(=O)N3CCOCC3)no2)cc1	43*	-3	0	3
Cc1ccc(-c2nnc3n2N=C(c2ccc(O)c(O)c2)CS3)cc1	59*	0	0	13
Cc1ccc(S(=O)(=O)C(C)C(=O)c2ccccc2)cc1 (stereo not drawn)	-1	0	0	20
CCOC(=O)C(=N\O)/C(C)=N/NC(=O)CC#N	-6	-1	0	71*
Cc1cc(NC(=O)CSc2nc3ccccc3c(=O)n2CCCN2CCCCC2)n[nH]1	84*	0	0	7
C=C1/C(=C\C=C2/CCCC3(C)[C@@H]([C@H](C)CCCC(C)(C)O)CC[C@@H]23)C[C@@H](O)C[C@@H]1O (stereo partly drawn)	37*	0	0	-2
c1ccc(Nc2ncnc3nc(Nc4ccc(N5CCOCC5)cc4)[nH]c23)cc1	-6	1	0	-12
Cc1cccc(Cl)c1OCCn1ccnc1	7	5	0	16
CCCc1nc2c(=O)n(C)c(=O)nc-2n(C)n1	99*	-4	0	-4
Cn1ncc2cc(Nc3ncc4ccc(-c5cn[nH]c5)cc4n3)ccc21	71*	4	0	22
Cc1ccc(/C=C/c2ccncc2)cc1	51*	-6	0	-5
Cn1nc(CC(=O)Nc2cccc(C(F)(F)F)c2)c2ccccc2c1=O	42*	3	0	1
CCCNC(=O)c1ccc2c(c1)NC(=O)C(CSCc1ccc(C)cc1)N2 (stereo not drawn)	11	-1	0	4
CC1=C(C(=O)OCCOc2ccccc2)C(c2ccc3c(c2)OCO3)NC(=O)N1 (stereo not drawn)	0	0	0	-6
Cc1nc2ccccn2c1C(=O)N1CCN(c2cccc(C(F)(F)F)c2)CC1	58*	5	0	3
CCOC(=O)c1ccc(COC(=O)c2ccccc2NC)cc1	-9	-1	2.2*	-9
COc1ccc2cc(CN(CC3CCCO3)C(=O)Nc3ccccc3OC)c(=O)[nH]c2c1 (stereo not drawn)	54*	-1	0	2
COc1ccc(COCC(O)CNCCOCCO)cc1OC (stereo not drawn)	-4	0	0	5
CC1CC(C)C[N+](=C2C=C(N3CCCC3)CC(C)(C)C2)C1 (stereo not drawn)	77*	4	0	6
COc1ccc(CNC(=O)c2cnc(Nc3ccccc3OC)c3ccccc23)cc1	-4	1	0	9
SMILES	TEAD-YAP block	GPR151 ag	FBW7 activator	MITF inh
CCNc1cc(N2CCC3(CC2)OCCO3)c2noc3c2c1C(=O)c1ccccc1-3	39*	1	-1	21
CCOc1ccc2[nH]c(=O)c(CN(CCOC)C(=O)c3ccccc3)cc2c1	8	-1	2	15
Cc1cc(S(=O)(=O)NCc2ccncc2)c(C)cc1Br	32	0	1	13
COc1ccc(C(=O)Nc2ccc(-c3cn4ccsc4n3)cc2)c(OC)c1	-15	0	2.0*	-5
O=C(Nc1ccc(Cn2ccnc2)cc1)c1cccc(-n2cc(NC(=O)C3CCc4ccccc43)cn2)c1 (stereo not drawn)	37*	-1	0	-3
CCOC(=O)CN(C(=O)CCl)c1ccc(F)cc1	77*	0	0	-5
Cn1c(-c2ccc(F)cc2)nc2ccccc21	-51	-7	0	-73
CCSC1=NSC2=NC(=O)/C(=C\c3ccc([N+](=O)[O-])cc3)C(=N)N12	-8	0	0	-4
COc1ccc(CNS(=O)(=O)c2ccc(OC)c3ccccc23)cc1	34*	4	0	-5
CC(=O)c1ccc(OCC(O)COc2ccc(C(C)=O)cc2)cc1	0	3	0	-3
